# Shown are actives, neighbours in structure and some others; about 19% of the full set was active somewhere.
# DT40 TDP1 CPT – growth inhibition of DT40 Tdp1-/-;hTDP1 cells with camptothecin (screen for TDP1 inhibitors); Potency, µM (series often up to 46.2 µM), without a hit: at the top dose activity change, negative = growth inhibition, usual class: inhibitors; chicken DT40 Tdp1-/-;hTDP1 cells + 20 nM CPT, ATP luminescence, 48 h; hit rate 12% among 420,000; further: potency means the concentration at half of the fitted maximal effect; nearly all actives have a fitted effect of over 55% in size
#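 Cell growth measured by CellTiter-Glo luminescence after a minimum 48 h, 37 C compound exposure with 20 nM CPT in Tdp1-knockout DT40 cells stably expressing hTDP1, seeded 400/well; qHTS titration format.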
# HT1080NT lethal – kills 2HG-producing HT-1080-NT fibrosarcoma cells; HT-1080-NT fibrosarcoma viability, CellTiter-Glo ATP luminescence, 48 h; Potency, µM (series often up to 46.1 µM), for the others: at the top dose activity, negative = less viability, usual class: cytotoxic; hit rate 1.6% among 360,000;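 further: NT is the 2HG producing partner of a matched IDH1 knockdown line; potency means the concentration at half of the fitted maximal effect; 0% = DMSO-treated cells and -100% = media-only wells without cells; nearly all actives have a fitted effect of over 55% in size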
#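 HT-1080-NT fibrosarcoma cells (2HG-overproducing), 750 cells/well in RPMI with 5% FBS, dosed after 2 h and incubated 48 h at 37C. CellTiter-Glo luminescence normalized to DMSO and no-cell wells; concentration-response curves fitted and classed.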
# HT1080 IDH1KD tx – HT-1080 IDH1 knockdown cell toxicity (counter line) | AID 686971 | hit rate 2% among 360,000 | Potency, µM (doses to about 46.1 µM), for inactives: at the top dose activity, negative = toxicity, most hits filed as cytotoxic | HT-1080 IDH1 knockdown viability, ATP luminescence, 48 h;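 further: potency means the concentration at half of the fitted maximal effect; 0% = DMSO wells and -100% = cell-free medium wells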
#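 Using the IDH1-knockdown HT-1080 line run in the same batch and compound series as the NT line, viability after 48 h at 37 °C was determined by CellTiter-Glo luminescence and expressed as % activity.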
# IL1B secr inh – inhibitors of inflammasome signaling (IL-1 beta secretion); THP-1 LPS/ATP IL-1B secretion, AlphaLISA, 16 h; hits give low values; hit rate 4.7% among 360,000; activity change, % at 57.5 µM; in the data active means activity change below about -50%; inconclusive means mostly about -30% to -49%
#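 Secreted IL-1B measured by AlphaLISA bead assay after 16 h compound exposure of THP-1 cells; compounds (final up to 57.5 uM) added 1 h before LPS (250 ng/mL) and ATP (1.25 mM) stimulation; lower signal means less secretion.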
# ELG1 repair inh – ELG1-dependent DNA repair inhibition | HEK293T ELG1-luciferase reporter, luminescence, 16 h; DNA damage induced by 5-fluorouridine | Potency, µM (titrated, usually from 46.1 µM), for inactives: top-dose activity change, negative = inhibition, hits mostly inhibitors | hit rate 2.3% among 330,000 | AID 504467; further: potency means the concentration at half of the fitted maximal effect; nearly all actives have a fitted effect of over 55% in size
#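 Luminescence from the luciferase reporter, measured 30 min after ONE-Glo reagent at room temperature, was the read-out. Beforehand, 2,000 cells per well were exposed for 16 hr at 37 °C to 5-fluorouridine together with compound or vehicle.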
# DT40 TDP1 no CPT – qHTS for Inhibitors of human tyrosyl-DNA phosphodiesterase 1 (TDP1): qHTS in cells in absence of CPT | DT40 Tdp1-/- hTDP1 cells, no CPT, ATP luminescence, 48 h | Potency, µM (doses to about 46.2 µM), inactives show at the top dose activity change, negative = growth inhibition, hits mostly inhibitors | hit rate 15% among 420,000 | AID 686978, 2013; further: potency means the concentration at half of the fitted maximal effect; nearly all actives have a fitted effect of over 55% in size
#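 Growth of hTDP1-complemented DT40 Tdp1-knockout cells is measured by ATP luminescence after at least 48 hr compound exposure at 37 °C, with DMSO substituting for the 20 nM CPT used in the parallel screen.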
# Starred values were filed as active, the others as inactive; ? = inconclusive; . = no result given; ! = a repeat was not active; [ ] = dose if it differs, or a comment. Unless noted, the call rests on the fitted dose curve; in most records, active means well fitted curve in the direction sought with a large enough effect; inconclusive means small, poorly fitted or top-dose-only effect, or another doubt; inactive means no such curve, though single readings can be large; an effect the other way counts as inactive or inconclusive. Unless noted, on the % scale 0 is the no-effect control and ±100 the full control effect.
SMILES,DT40 TDP1 CPT,HT1080NT lethal,HT1080 IDH1KD tx,IL1B secr inh,ELG1 repair inh,DT40 TDP1 no CPT
CC(C(=O)Nc1ccccc1C#N)N1C(=O)NC2(CCCCCC2)C1=O (stereo not given),-15%,-4%,0%,15,?,?
CCCCCC(=O)N1CC2(CC(c3cccc(NC(=O)CC(c4ccccc4)c4ccccc4)c3)=NO2)C[C@@H]1C(N)=O (stereo not given in full),?,?,?,-7,?,?
CCCCC(=O)OCC(=O)N1N=C(c2c[nH]c3ccccc23)C(O)C1c1ccc(OC)cc1 (stereo not given),?,?,-13%,24,-25%,?
Cc1ccc(C)c(C(=O)Cn2ncc(Cl)c(Cl)c2=O)c1,5.8µM*,-26%,18µM*,-104*,?,3.3µM*
CCOC(=O)C1(Cc2ccccc2)CCCN(C(=O)COc2ccccc2OC)C1 (stereo not given),23µM*,-3%,0%,-7,.,13µM*
CC1C/C(=N/Nc2nc3ccccc3[nH]2)CC(C)(C)C1 (stereo not given),21µM*,2%,-1%,-3,18%,?
CCC(=O)c1ccc(OCC(=O)N2CCc3cc(OC)c(OC)cc3C2)cc1,-27%,-2%,-5%,-9,-22%,-27%
Cc1c(C(=O)OC2CCCCCC2)[nH]c2c1C(=O)CC(c1ccc(N(C)C)cc1)C2 (stereo not given),-4%,.,.,.,.,?
COc1ccc(-c2oc(=O)c3cc(OC)c(OC)cc3c2-c2cc(F)cc(OC)c2)cc1,?,-6%,5%,1,-23%,18µM*
CC(C)C(NS(=O)(=O)c1ccc2c(c1)oc(=O)n2C)C(=O)NCCc1ccc(Cl)cc1 (stereo not given),-6%,.,.,.,.,-15%
COc1ccc(CC(N)c2csc(NC(=O)Nc3cc(OC)ccc3OC)n2)cc1 (stereo not given),5.2µM*,?,?,0,.,5.8µM*
COc1ccc(-c2cn3c(n2)sc2cc(C(=O)Nc4cccc(SC)c4)ccc23)cc1,5.2µM*,.,.,.,.,6.5µM*
COc1ccc(OC)c(NC(=O)COC(=O)CCc2ccc(S(=O)(=O)N3CCOCC3)cc2)c1,1%,0%,11%,1,5%,-1%
Cc1cccc(C)c1OCc1nc2ccccc2c(=O)n1/N=C/c1c[nH]c2ccccc12,21µM*,-23%,?,-11,8.2µM*,?
Cc1cc(OCC(=O)N2CCc3ccccc3C2)c(C)cc1Br,?,-27%,-17%,-55*,?,16µM*
Cc1cccc(C(=O)CC(=O)c2cc(Cl)ccc2O)c1,3.3µM*,?,?,75,5%,4.1µM*
Cc1ccc(C(=O)N2CCCC2(C)C(=O)NCC(C)C)cc1F (stereo not given),-8%,29%,2%,15,.,-15%
O=C(Nc1ccc(C(=O)N2CCOCC2)cc1)c1cnn2c(C(F)F)cc(-c3ccccc3)nc12,?,-1%,-2%,-17,-12%,5.8µM*
CCOCCCNC(=O)c1c[nH]c2ccc(S(=O)(=O)Nc3cccc(OC)c3)cc2c1=O,?,-24%,-25%,7,0%,?
COC(=O)c1ccc(OCC(O)CN2CCc3cc(OC)c(OC)cc3C2c2ccccc2)cc1 (stereo not given),5.8µM*,?,16µM*,-7,?,5.8µM*
CC(=O)Oc1ccc(C(=O)Nc2cc(NC(=O)c3ccc(OC(C)=O)cc3)cc(C(=O)NC(C)(C)C)c2)cc1,21µM*,-24%,-26%,-64*,?,26µM*
CC(=O)CSc1nnc2cc(C)c3cc(C)cc(C)c3n12,-22%,.,.,.,.,-23%
CCOC(=O)C1(CCOc2ccccc2)CCN(Cc2cc(OC)c(O)c(OC)c2)CC1,29µM*,-19%,-5%,0,-25%,?
CC(C)(C)NC(=O)CSc1nsc(SCC(=O)NC(C)(C)C)c1C#N,23µM*,-2%,-5%,13,9.2µM*,16µM*
C#CCN(C)CC/C=C1\c2ccccc2CSc2ccccc21,-20%,-27%,?,-8,-9%,?
SMILES,DT40 TDP1 CPT,HT1080NT lethal,HT1080 IDH1KD tx,IL1B secr inh,ELG1 repair inh,DT40 TDP1 no CPT
CN(c1ccc(C(=O)N2CCN(c3ccc(F)cc3)CC2)cc1)S(C)(=O)=O,13µM*,1%,-5%,-17,-3%,?
CC(C)(C)c1ccc(C(=O)NCc2nnc(SCC(=O)NC3CCCCC3)o2)cc1,8.2µM*,8%,7%,-15,-6%,21µM*
COc1ccccc1NC(=O)NNC(=O)CCc1ccccc1,1%,16%,5%,9,5%,21%
CC(C)NC(=O)C1CCN(C(=O)c2cc3sccc3n2Cc2ccc(F)cc2)CC1,6.5µM*,-25%,5%[9.24 µM],-81*,18µM*,7.3µM*
CCn1cc(S(=O)(=O)c2cc(C)cc(C)c2)c(=O)c2cc(F)c(N3CCOCC3)cc21,?,.,.,.,.,-22%
N=c1ccn(CC(=O)c2ccc(-c3ccccc3)cc2)cc1,4.6µM*,?,16µM*,-69*,?,2.9µM*
O=c1c2ccccc2sn1-c1cc(S(=O)(=O)N2CCOCC2)ccc1N1CCOCC1,4.5µM*,?,?,-102*,8%,4.5µM*
CCC(=O)N1CCc2cc(Br)cc(S(=O)(=O)N3CCCC(C(=O)Nc4cccc(Cl)c4C)C3)c21 (stereo not given),15µM*,.,.,.,.,12µM*
COc1cc(C2CC(=O)Nc3cc4c(cc32)OCO4)cc(OC)c1O (stereo not given),3%,.,.,.,.,?
COc1ccc(C2/C=C\CN(C(=O)c3ccc(C)cc3)[C@H](Cc3ccccc3)C(=O)N2Cc2ccc(F)cc2)cc1 (stereo not given in full),4.6µM*,-7%,-18%,27,?,5.8µM*
O=C(NCCSc1c[nH]c2ccccc12)c1ccc2c(c1)OCO2,1%,0%,0%,8,-5%,-20%
O=C(c1ccc(Br)o1)N1CCN(c2ccc3nnc(-c4ccccc4)n3n2)CC1,16µM*,-17%,-27%,-6,?,15µM*
COc1ccc(NCc2nnc(SCC(=O)Nc3nc(-c4ccccc4)cs3)n2-c2ccccc2)cc1,4.6µM*,-9%,-12%,46,11%,23µM*
N#Cc1cccc(NC(=O)c2cc(C3CCCCN3S(=O)(=O)c3ccccc3)on2)c1 (stereo not given),?,-2%,-11%,9,.,16µM*
C/C(=N\Nc1ccc(Cl)c(C(=O)O)c1)c1cccc([N+](=O)[O-])c1,-3%,8%,22%,0,?,-10%
COC(=O)Nc1nc(-c2ccccc2)c(C(=O)c2ccc(Cl)cc2)s1,0.58µM*,?,?,10,?,0.65µM*
CCN(CC(=O)NCc1ccc(Cl)cc1)S(=O)(=O)c1ccc(F)cc1,?,-16%,-1%,-14,-4%,-17%
COC(=O)[C@H]1C[C@@]2(O)CN(S(=O)(=O)c3ccc(C)cc3)C[C@@]2(OC(=O)NCc2ccccc2)C[C@H]1C(=O)OC,?,11%,4%,2,.,?
O=C(CCn1c(=O)[nH]c2ccccc2c1=O)NCCSCc1ccccc1,-4%,20%,17%,2,17%,-3%
CCc1ccc(-n2c(SCC(=O)Nc3ccc(C(=O)O)cc3)nnc2-c2ccncc2)cc1,3%,11%,10%,7,-1%,21%

# Screening results as filed in PubChem BioAssay.
